# Experimental data taken from publication PMC7819943, “Rice protein-binding microarrays: a tool to detect cis-acting elements near promoter regions in rice”.
# The full ranking holds about 68,000 sequences; the median of “fluorescence intensity (a.u.)” is about 9,100, and the highest 2% start at about 16,000. Only a selection was taken, and the highest values are over-represented in it overall.
# Target: OsWRKY34 (Oryza sativa, UniProt Q0JBA9 1-250)
# Assay: protein-binding microarray (RPBM); PBS, 2% BSA, 51.3 ng/ul salmon testes DNA, 50 uM zinc acetate, 200 nM TF, 25 C, 1 h; high values mean tight binding
# Conditions: protein: recombinant; tags: N-terminal polyhistidine and DsRed monomer fusion (pET32a); label: CyDye5-dUTP incorporated in the synthesized complementary strand; 3' TTTTT single-stranded linker to array surface; dsDNA, one strand shown
# Procedure, shortened: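 Binding signal is defined as the fluorescence intensity of each feature in arbitrary units, read on an Axon 4000B scanner. Transcription factors with N-terminal polyhistidine and DsRed fusions came from E. coli BL21-CodonPlus and were purified on Ni–NTA. They were incubated at 200 nM for 1 h at 25 °C on a custom Agilent array that had been made double-stranded with Cy5-dUTP, with 50 µM zinc acetate present, and the array was washed.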
# OsWRKY34, sequence (Q0JBA9 entry or part of it): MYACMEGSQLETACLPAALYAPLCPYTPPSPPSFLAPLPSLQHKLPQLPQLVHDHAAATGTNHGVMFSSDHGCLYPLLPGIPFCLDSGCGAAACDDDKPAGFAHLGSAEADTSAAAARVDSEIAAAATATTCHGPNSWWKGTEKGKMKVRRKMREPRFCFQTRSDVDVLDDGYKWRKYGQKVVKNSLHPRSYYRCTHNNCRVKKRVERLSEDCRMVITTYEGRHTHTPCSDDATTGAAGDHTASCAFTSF
row,Sequence,binding signal
1,GGTTATGGGCGGGTTGAGCAATGTTTTTCATGATTAGTCTCGGAGTCACCTAGTGCAG,18600 fluorescence intensity (a.u.)
2,TCACTTTTCATGTACAAAACATGTTGATATTGTGGTTGGTCGGAGTCACCTAGTGCAG,8200 fluorescence intensity (a.u.)
3,AACATATAAACTCAAATCTCCAATTGTTTCCGCTACAAATCGGAGTCACCTAGTGCAG,8100 fluorescence intensity (a.u.)
4,CCACCACGGACTCCGCCGCCGCTCCCGCCACCGCCACATCCGGAGTCACCTAGTGCAG,10600 fluorescence intensity (a.u.)
5,CACTAATTGATCAATTGCACAACAAATTGCTTGAATAACGCGGAGTCACCTAGTGCAG,65500 fluorescence intensity (a.u.)
6,CACATGTCATTGTCACACACACGCGCGCCCCATTGGACATCGGAGTCACCTAGTGCAG,9860 fluorescence intensity (a.u.)
7,TGTGCTAAAAAAGTCAACGGTGTCAAATATTTCGAAACGGCGGAGTCACCTAGTGCAG,14700 fluorescence intensity (a.u.)
8,CTCGGCCAAAAAGAGATATCCCTTTCGCGCTCATCTTATCCGGAGTCACCTAGTGCAG,9980 fluorescence intensity (a.u.)
9,CTAACATTCCCTATGCGGAAACACACACATTCATGCACACCGGAGTCACCTAGTGCAG,8860 fluorescence intensity (a.u.)
10,TTTCCGGTTTTTCCAATATTTTTCGATACCGTTTTCATTTCGGAGTCACCTAGTGCAG,12800 fluorescence intensity (a.u.)
11,CGCTTCGCTGACGGTTGTGTGTTGGTGGGTGCAGGGGTGCCGGAGTCACCTAGTGCAG,12700 fluorescence intensity (a.u.)
12,GTAGGAGGGTGGTTGGTTGTAGAATGGGAAGAAATTTGAACGGAGTCACCTAGTGCAG,11100 fluorescence intensity (a.u.)
13,GGGCTTGCGATCGTGTTGTGTTGGGTTGGGTCTTGGGTTTCGGAGTCACCTAGTGCAG,29400 fluorescence intensity (a.u.)
14,TATATATATATATATATATATATATATATATATGGAGTATCGGAGTCACCTAGTGCAG,24600 fluorescence intensity (a.u.)
15,CCTCTATTTCATATTATACGTCGTTGACTTTTTTCTTAGTCGGAGTCACCTAGTGCAG,17400 fluorescence intensity (a.u.)
16,AAGGGCAGAGGAGAGGAGTTGCAGTGTGGTGTGTGGCATGCGGAGTCACCTAGTGCAG,8870 fluorescence intensity (a.u.)
17,CGTTGACTTTTTCTCACATGTTTGACCATTCGTCTTATTCCGGAGTCACCTAGTGCAG,31500 fluorescence intensity (a.u.)

row,Sequence,binding signal
1,TCCGCCGCCGTCTCCGCCGCCTCCAGCCATCGATCCCGGCCGGAGTCACCTAGTGCAG,8250 fluorescence intensity (a.u.)
2,TTCGCGCGCTGCTCGCTCGCTTGGTTGGTTGGTTGATTGCCGGAGTCACCTAGTGCAG,15200 fluorescence intensity (a.u.)
3,GTATTATGGGTGGAGGCGGGCGGCTGAGCTGTTCCTGGGCCGGAGTCACCTAGTGCAG,8880 fluorescence intensity (a.u.)
4,ATCTTAAGCTGTCCTTTTTCATGCCGAGTCAGAGTTTCATCGGAGTCACCTAGTGCAG,9130 fluorescence intensity (a.u.)
5,GGCGAAGTACTTCTTGGTGTTGTTGCTGCCGCTGCCGGCGCGGAGTCACCTAGTGCAG,8120 fluorescence intensity (a.u.)
6,GTCACCGTCTCGTCTCCGTCTCCGCCGCTCGTCGTCGACCCGGAGTCACCTAGTGCAG,12600 fluorescence intensity (a.u.)
7,CCGTTTCATATTTAAATTGTTTTGACTTTTTTATAGTTAACGGAGTCACCTAGTGCAG,8140 fluorescence intensity (a.u.)
8,CGTGGGGTGGGATCGGAAGCAGTGGAGTTGTTTTTATTATCGGAGTCACCTAGTGCAG,16500 fluorescence intensity (a.u.)
9,AACTCACTCTCGCGTTCGCGTCGTCTCCGGCCTTTTCTTGCGGAGTCACCTAGTGCAG,8870 fluorescence intensity (a.u.)
10,GAGGTGGTGGTGGTGGTGGTGGATGGCGCCCTGCTTTGACCGGAGTCACCTAGTGCAG,23500 fluorescence intensity (a.u.)
11,TAATATATGATCATACTTGTTTTATATACATTGTGTCTTGCGGAGTCACCTAGTGCAG,9830 fluorescence intensity (a.u.)
12,GAAGCCCACCCAATTCGATTTTTTGGGCCGCCCCACCTTTCGGAGTCACCTAGTGCAG,8790 fluorescence intensity (a.u.)
13,AGTTTGTTTTTTTTCTGTCCTTGACATGGCCATTTTGTTACGGAGTCACCTAGTGCAG,9920 fluorescence intensity (a.u.)
14,GGGTTTTTTTTTTTTTTGCTGCTTTGCTTAGCACTTTTTTCGGAGTCACCTAGTGCAG,8340 fluorescence intensity (a.u.)
15,CCAGCTGTGTGTGTGCACGCGGTTTTCCAATCGATTCTTCCGGAGTCACCTAGTGCAG,9270 fluorescence intensity (a.u.)
16,TGCTCCGACCACTGCCCACCCCGCTCCACCGGCTAGAGAGCGGAGTCACCTAGTGCAG,9120 fluorescence intensity (a.u.)
